This is an account of results in PubChem BioAssay (Tox21).

Inconclusive results are not listed. Unmarked numbers belong to inactive results. Calls come from the whole dose curve.
% is set by controls: 0 for no effect and ±100 for the full control effect.

Chain of Thyrotropin receptor (Homo sapiens) (P16473 whole entry, looked up): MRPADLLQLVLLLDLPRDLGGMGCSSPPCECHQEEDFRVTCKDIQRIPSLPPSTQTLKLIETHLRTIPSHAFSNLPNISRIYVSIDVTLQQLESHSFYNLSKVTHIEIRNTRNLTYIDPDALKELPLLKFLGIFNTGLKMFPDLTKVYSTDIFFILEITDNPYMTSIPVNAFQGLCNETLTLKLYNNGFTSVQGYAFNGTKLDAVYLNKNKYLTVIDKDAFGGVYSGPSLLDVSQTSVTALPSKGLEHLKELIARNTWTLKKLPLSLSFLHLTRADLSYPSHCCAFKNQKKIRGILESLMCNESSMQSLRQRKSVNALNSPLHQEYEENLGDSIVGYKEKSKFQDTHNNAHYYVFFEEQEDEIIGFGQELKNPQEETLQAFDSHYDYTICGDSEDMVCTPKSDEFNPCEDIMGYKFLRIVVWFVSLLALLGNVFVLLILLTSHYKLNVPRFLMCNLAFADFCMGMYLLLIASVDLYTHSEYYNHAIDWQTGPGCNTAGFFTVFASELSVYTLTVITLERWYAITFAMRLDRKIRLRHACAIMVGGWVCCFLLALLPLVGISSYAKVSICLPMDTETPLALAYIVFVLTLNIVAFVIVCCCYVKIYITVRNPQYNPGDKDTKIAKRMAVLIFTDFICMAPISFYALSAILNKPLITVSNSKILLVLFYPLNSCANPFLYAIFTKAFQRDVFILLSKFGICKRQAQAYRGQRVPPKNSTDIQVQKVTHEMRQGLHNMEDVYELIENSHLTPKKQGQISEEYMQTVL

In this test the target is Thyrotropin receptor (Homo sapiens) (UniProt P16473). As to the kind of experiment: qHTS assay to identify small molecule agonists of the thyroid stimulating hormone receptor (TSHR) signaling pathway (AID 1224843). Note: nearly all actives have a fitted effect of over 45% in size. As to conditions: TSHR-HEK293 cells, cAMP HTRF, agonist mode, 30 min; series mostly up to 92.4 µM; activation: at the top concentration. From the text:
National Center for Advancing Translational Sciences [NCATS]
NIH Chemical Genomics Center [NCGC]
U.S. Environmental Protection Agency [EPA]
National Institutes of Environmental Health Sciences [NIEHS]
National Toxicology Program [NTP]
U.S. Food and Drug Administration [FDA]
TSHR is the receptor for thyrotropin (thyroid stimulating hormone or TSH), a member of the glycoprotein hormone family. TSH is released by the anterior pituitary gland and is the main regulator of thyroid gland growth and development. Upon binding circulating thyrotropin, a G-protein signal cascade activates adenylyl cyclase and […] cAMP concentration is increased. cAMP is a key second messenger involved extensively in cellular signal transduction pathways associated with the majority of G-protein coupled receptors (GPCRs). The activation of these GPCRs by neurotransmitters, lipids, nucleotides, peptides and hormones results in the activation or the inhibition of plasma membrane-bound adenylate cyclase through heterotrimeric G-proteins. A cell-based TSHR assay was used to screen the Tox21 10K library for compounds that can modulate TSHR in agonist mode.
Tox21 Assay Protocol Summary:
TSHR-Hek293 cells were dispensed at 800 cells/4uL/well in 1536-well white plates using a Multidrop dispenser. […] The plates were incubated at room temperature for 30 min. 2.5 ul/well of cAMP-d2 and 2.5ul/well of anti-cAMP-cryptate was added respectively into the assay plates using a Flying Reagent Dispenser. After 1 hr incubation at room temperature, the fluorescence intensity in the plates was measured using an Envision plate reader. Each test compound was measured at 15 concentrations and in triplicates.
On the technique in general: qHTS replaces the single test concentration by a dilution series.
Take `COC(=O)CSc1cc(N=c2sc(=O)n3n2CCCC3)c(F)cc1Cl`: the “activation” value is 18.1%. In the case of `CC(=O)N(CC(=O)N(C)C)c1ccccc1` it was 0.907% [at 42.5 µM]; in that of `O=C(O)Cc1cc(I)c(Oc2ccc(O)c(I)c2)c(I)c1`, 4.89%. In the case of `CC(C)(C)C1CCCCC1O` (stereo not given) it was 4.97%; in that of `CCCCCCCCCC=O`, 3.39%; in that of `Cc1ccc(C)o1`, 7.7%. In the case of `CC(C)(C)c1cc(CO)cc(C(C)(C)C)c1O` it was -4.26%; in that of `c1ccc(OCc2ccc(CCCN3CCOCC3)cc2)cc1`, -12.3% [at 42.5 µM]; in that of `O=C(NN1CCCC1)NS(=O)(=O)c1ccc(Cl)cc1`, 13.6% [at 42.5 µM]. For `CC1=CC(=O)/C(=C(/C)O)C(=O)O1`, the “activation” value is 3.06%. For the molecule `O=C(O)Cn1c(C(=O)Nc2nc(-c3ccccc3Cl)cs2)cc2ccccc21`, the “activation” value is 3.9% [at 42.5 µM]. Take `CN1CCN(C2=Nc3ccccc3Sc3ccc(Cl)cc32)CC1`: the “activation” value was -5.34% [at 42.5 µM]. In the case of `Cn1c(NCCN(CCO)CCCc2ccc([N+](=O)[O-])cc2)cc(=O)n(C)c1=O` it was -0.878% [at 42.5 µM]; in that of `CC(C)NCC(O)COc1ccc(CC(N)=O)cc1` (stereo not given), -7.38%. Take `O=C(Nc1ccccc1)OCC(CN1CCCCC1)OC(=O)Nc1ccccc1` (stereo not given): the “activation” value was 0.364% [at 42.5 µM]. As for `CCCCCC(CO)CCC` (stereo not given), the figure is -4.04%; as for `CCCc1ccccc1`, -6.28%; as for `O=c1[nH]cnc2ccccc12`, 1.31%.

`O=C1[C@H](CC[C@H](O)c2ccc(F)cc2)[C@@H](c2ccc(O)cc2)N1c1ccc(F)cc1`: the “activation” value is 0.0986% [at 42.5 µM]. In the case of `O=C(Cl)c1ccc([N+](=O)[O-])cc1` it was 2.45%; in that of `CC(C)(C)C(=O)OCOP(=O)(COCCn1cnc2c(N)ncnc21)OCOC(=O)C(C)(C)C`, 7.83% [at 42.5 µM]. In the case of `FC(F)(F)C(F)(F)C(F)(F)C(F)(F)C(F)(F)C(F)(F)CCI` it was 2.73% [at 42.5 µM]; in that of `CC(CN)CCCN` (stereo not given), -4.55%. For the molecule `CC(=O)c1ccc2c(c1)[C@H](NC(=O)c1ccc(F)cc1)[C@@H](O)C(C)(C)O2`, the “activation” value was -1.46%.

For `C[C@@H](C1=C(CCN(C)C)Cc2ccccc21)c1ccccn1`, the “activation” value is -0.845% [at 42.5 µM]. In the case of `CN(C)CCCNCCCN` it was 0.401%; in that of `CCCCCCCCCCCCCCCC(=O)OC/C=C(C)/C=C/C=C(C)/C=C/C1=C(C)CCCC1(C)C`, 1.49%; in that of `Oc1ccc2c(c1)OCO2`, 0.136%. In the case of `CC[C@H](C)[C@@H](C(=O)O)n1sc2ccccc2c1=O` it was 3.23%. As for `CCCCOC(O)CC` (stereo not given), the figure is 0.487%; as for `c1ccc(CNCc2ccccc2)cc1`, -14.9%; as for `CC(C)CCCC(C)CCO` (stereo not given), -1.2%.

`NC1CCN(c2nc3c(cc2F)c(=O)c(C(=O)O)cn3-c2ccc(F)cc2F)C1` (stereo not given): the “activation” value was 2.02% [at 42.5 µM]. In the case of `CC(C)(C)c1ccc(OCC2CO2)cc1` (stereo not given), the “activation” value was -9.53%. As for `O=C(C(=O)c1ccc(Br)cc1)c1ccc(Br)cc1`, the figure is 3.26% [at 19 µM]; as for `CCOc1ccc2[nH]cc(C(=O)NCc3ccccc3)c(=O)c2n1`, 1.68%; as for `CC(C)CC=O`, 2.77%. As for `Cc1c(Cn2ccnc2)c2ccccc2n1CCC(=O)O`, the figure is -1.38% [at 42.5 µM]; as for `Nc1nc(N)c2nc(CNc3ccc(C(=O)N[C@@H](CCC(=O)O)C(=O)O)cc3)cnc2n1`, 3.09%; as for `CC(=O)O[C@@H]1C(=O)O[C@@H]2[C@H]1OC(=O)[C@@H]2OC(C)=O`, 2.19% [at 42.5 µM].
